The source of these data is the supplement of paper PMC10338343.

± gives the standard deviation.
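Also: 1 nM active piRISC with 0.1 nM target library at 33 °C single turnover.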

The subject of this assay is MILI (PIWIL2) piRISC loaded with piRNA #1 (26 nt). Put plainly: pre-steady-state target cleavage rate (min^-1); guide: piRNA #1 5'p-UGAGGUAGUAGGUUGUAUAGUAUCCA; MIWI and MILI are mouse PIWI proteins and EfPiwi is from a freshwater sponge; tags in brackets are library labels; higher = faster piRNA-guided slicing of the target. Conditions: auxiliary factor: 500 nM mouse GTSF1. The gist of the method:
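Cleave-'n-Seq measured uncleaved targets by sequencing after a transcribed, DNA-blocked target RNA library […] was mixed with 1 nM active affinity-purified piRISC holding one synthetic guide, with or without 500 nM GTSF1 partner protein, at 33 °C in HEPES–potassium acetate buffer for 0–8 or 0–960 min. Counts were normalised to depth and to weakly complementary targets, three trials were pooled, and k3 was capped at 0.0001 min^-1. A burst-and-steady-state fit gave the pre-steady-state cleavage rate.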
Take GGAGACCAUACUAUACUACCUACUAGCUCA: the “pre-steady-state target cleavage rate” value is 0.0939 ± 0.017. On to GGAGACCUAUCUAUACAACCAUCUACCUCA, for which the “pre-steady-state target cleavage rate” value was determined as 0.00428 ± 0.0031. As to “GGAGACCUUACUAUACAACCUACUUGGAGA [g7:g22:cont:t1A]”, the “pre-steady-state target cleavage rate” value amounted to 0.00375 ± 0.0034. To GGAGACCUAUGUAUACAUCCUACUUCCUCA belongs 0.0795 ± 0.013; to GGAGACCAUACUAUAAACCUACUACCUCA, 0.0199 ± 0.0046; to GGAGACCUAUCUAUACAAUCUACUACCUCA, 0.093 ± 0.0085. To GGAGACCUAUGAUAUGUACCUUCAACCUCA belongs < 0.0001. To GGAGACGAUAGUAUACAACCAACUACCUCA belongs 0.00662 ± 0.0036; to GGAGACCUAAGUAUUCAACCUACUACCUCA, 0.0617 ± 0.0092; to GGAGACCUAUGAAUACAACCUACUACCUGCA, 0.00801 ± 0.004.

On to GGAGACCUAUGAUUACAACCUACUCCUCA, for which the “pre-steady-state target cleavage rate” value is < 0.0001. To GGAGACCUAUGAUAUGUUCCUACACCUCA belongs < 0.0001; to GGAGACCUAUCUAUACAACCAACUACGUCA, 0.00385 ± 0.0021; to GGAGACCAUACUAUACAAUCUACUACCUCA, 0.146 ± 0.013. Under GGAGACCUAUGUAUACAACCUAAUACCUCA stands 0.0196 ± 0.0049; under GGAGAGGAUACCUAUACAACCUACUACCUCA, 0.123 ± 0.027; under GGAGACCAUAGUAUACAACCUACUACCACA, 0.133 ± 0.015. Turning to GGAGACCUUACUAUACAACCAACAACCUCA, the “pre-steady-state target cleavage rate” value stood at 0.00353 ± 0.0022. Under GGAGACCUAUGAAUACAACCUGCUACCUCA stands 0.00274 ± 0.0027; under GGAGACCUUAGUAAACAACCUACUACCUCA, 0.0245 ± 0.0059; under GGAGACCUAUGAUGACAACCUACUACCUCA, 0.00556 ± 0.0019. Under GGAGACCUAUGAAUACAACGUACUACCACA stands 0.00353 ± 0.0029; under GGAGACCAUACUAUACAAACUACUACCUCA, 0.234 ± 0.017. For GGAGUGGAUUCUUUACAACCUACUACCUCA, the “pre-steady-state target cleavage rate” value was 0.16 ± 0.0093.
